Many of the other results were omitted from the sample, so hits are more common in it than they were.
TTR transcr act – TTR transcription activators in neuroblastoma reporter cells, primary screen, cell-based, luminescence, SH-SY5Y, TTR promoter Gaussia luciferase | actives 1.3% (n = 92,000) | activation, % at 16.7 µM | AID 1117267, 2014 | 100% = recombinant luciferase protein wells;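 active = activation above the mean of all tested compounds plus 3 SD, cut at about 9.5% in these data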;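 note: cells exposed to compounds for one day before reading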
TTR inh HuH7 – TTR promoter reporter inhibitors in hepatoma cells, counter-screen for TTR transcription activator project, cell-based, luminescence, HuH7 hepatoma; shares compounds with TTR transcr act; HuH7 TTR promoter-Gaussia luciferase reporter; inhibition, % at 16.7 µM; actives 4% (n = 1,100); AID 1117279, 2014;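 active = average inhibition above the solvent-only control wells' mean plus 3 SD, cut at about 15% in these data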;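 note: inhibitors lower well luminescence so higher value means more inhibition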
TTR up confirm – TTR transcription activators, retest, confirmation, cell-based, luminescence, SH-SY5Y, triplicate; activation, % at 16.7 µM; SHSY5Y TTR promoter Gaussia luciferase; 100% = purified Lucia enzyme wells, no cells; shares compounds with TTR transcr act; 1,100 tested, under 10 active;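 active = mean activation above a set limit taken from the earlier primary screen, cut at about 11% in these data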
Each line names hits and unclear results; the compound was inactive in the other large screens (follow-up assays come after a bar, where shown).

Cn1c2ccc(F)cc2c2ncn(Cc3ccccn3)c(=O)c21	TTR transcr act 14.5 | TTR inh HuH7 inactive | TTR up confirm inactive
CCOc1ccccc1N(CC(=O)N1CCN(Cc2ccccc2)CC1)S(=O)(=O)c1ccccc1	none
COCC(=O)Nc1cc(OC)ccc1OC	none
CCn1c(SCC(=O)Nc2nc(-c3ccccc3)cs2)nnc1-c1ccccc1O	none
C[C@H](CO)N1C[C@H](C)[C@@H](CN(C)C(=O)Nc2ccc(C(F)(F)F)cc2)OCc2cn(nn2)CCCC1=O	none
CC1CCC2(CC1)CCC2NCc1ccc(Cl)c(Cl)c1 (configuration not stated)	none
CC(=O)Nc1cccc(-c2csc(N)n2)c1	TTR transcr act 9.7 | TTR inh HuH7 inactive | TTR up confirm inactive
Cc1nc2ccccc2n1S(=O)(=O)c1ccc(Br)cc1	none
O=C(OCc1cn(Cc2cccc(F)c2)nn1)N1CCCCC1	none
COc1ccc(-c2csc(C(C)(O)c3cccc(F)c3)n2)cc1 (configuration not stated)	none
O=C(NCc1cccc(Cl)c1)O[C@H]1CC[C@@]23CCCN2C(=O)CCC[C@H]3C1	none
CC(CNCCCn1cnc2c(OCc3ccccc3)ncnc21)c1ccccc1 (configuration not stated)	none
COc1ccc2nc3n(c(=O)c2c1)-c1ncccc1C(=O)NC3Cc1ccccc1 (configuration not stated)	none
CCCCCCCCN1C(=O)[C@@H](CC(=O)NCc2cccc(C(F)(F)F)c2)C[C@@]2(C(=O)OC)C1=C[C@H](COCc1ccccc1)O[C@@H]2C	none
CC(=O)NCC(=O)N(Cc1ccco1)C1(C(=O)NC2CCCCC2)CCCCC1	none
C[C@H](CO)N1C[C@H](C)[C@@H](CN(C)C(=O)c2ccc(F)cc2)Oc2cc(Br)ccc2S1(=O)=O	none
CCOc1ccccc1NC(=O)Cn1cnc2c(cnn2-c2ccc(C)c(C)c2)c1=O	TTR transcr act 11 | TTR inh HuH7 inactive | TTR up confirm inactive
COc1ccc(-n2nnnc2SC(C)C(N)=O)cc1 (configuration not stated)	none
CCCCCCC(=O)O	none
O=C(c1ccccc1)N1CCN(Cc2cccc(Oc3ccccc3)c2)CC1	none
CCCCc1ccc(NC(=S)N2CCN(C)CC2)cc1	none
O=C(CSc1ncccc1C(=O)O)c1cccc(C(F)(F)F)c1	none
C[C@H]1CN([C@@H](C)CO)S(=O)(=O)c2ccc(-c3cncnc3)cc2O[C@H]1CN(C)C(=O)NC1CCCC1	none
CC(C)CNC(=O)OCc1cn(Cc2cc(F)ccc2F)nn1	none
C/C(=N\Nc1nc2ccccc2s1)c1ccc2c(c1)OCO2	TTR transcr act 11 | TTR inh HuH7 inactive | TTR up confirm inactive
CCn1nnc(C(=O)O)c1C(=O)O	TTR transcr act 9.9 | TTR inh HuH7 inactive | TTR up confirm inactive
CSc1ccc(SC2CN(Cc3ccc(C)cc3)S(=O)(=O)C2)cc1 (configuration not stated)	none
Fc1cccc(Cn2ccc3ccc(-c4ccc5ccn(Cc6cccc(F)c6)c5c4)cc32)c1	none
O=C1CCCN2N=C(SCC(=O)Nc3nccs3)SC2=N1	none
Cc1noc(NC(=O)c2ccc(F)cc2)c1C#N	TTR transcr act 14 | TTR inh HuH7 inactive | TTR up confirm inactive
O=C(c1ccco1)N1CCN(C2CC(=O)N(c3ccc(F)c(Cl)c3)C2=O)CC1 (configuration not stated)	TTR transcr act 10 | TTR inh HuH7 inactive | TTR up confirm inactive
O=C(NC1CCCCN(Cc2ccc(Cl)cc2)C1=O)c1ccc(-c2ccccc2)cc1 (configuration not stated)	none
COC(=O)c1ccc2nc(C3CCCCC3)c(Cc3ccccc3)n2c1	TTR transcr act 13.6 | TTR inh HuH7 inactive | TTR up confirm inactive
O=C(NC1CCCCN(Cc2ccc(Cl)cc2)C1=O)c1cccc(F)c1 (configuration not stated)	none
O=C(NCc1cccc(C(F)(F)F)c1)O[C@H]1CC[C@@]23CCCN2C(=O)CCC[C@H]3C1	none
CCOc1ccc(/C=N/n2nnnc2N)cc1OCC	none
CCOc1ccccc1/C=C/c1cc(C(=O)O)c2ccccc2n1	TTR transcr act 35 | TTR inh HuH7 inactive | TTR up confirm inactive
CN1CCN(Cc2cccc(Oc3ccccc3)c2)CC1	TTR transcr act 18 | TTR inh HuH7 inactive | TTR up confirm inactive
CCC(=O)Nc1ccc(Cl)cc1C(=O)c1ccc[nH]1	none
O=C(OCc1ccccc1)[C@H](Cc1ccccc1)NC(=O)[C@@H]1CC=C[C@@H]2CCN(Cc3ccc(Cl)cc3)C(=O)[C@@H]21	none
N/C(=N\OC(=O)c1cccnc1)c1ccc(Cl)cc1Cl	none
O=C(OCc1cn(Cc2ccc(F)cc2)nn1)N1CCOCC1	none
Cc1ccc(NC(=O)CSC2=NN3CCCC(=O)N=C3S2)c(C)c1	none
COc1cccc(N2C(=O)CC(N3CCN(C(=O)c4ccco4)CC3)C2=O)c1 (configuration not stated)	none
O=C1C=C(c2ccc3c(c2)oc2ccccc23)C[C@@H](c2ccc(Cl)cc2)C1	none
O=C(NCC(c1ccccc1)c1ccccc1)[C@H](Cc1ccccc1)NC1(C(=O)NC2CCCCC2)CCC1	none
COc1ccccc1C(=O)Nc1cccc(SC)c1	none
COCC(=O)N(c1ccc(C(C)(C)C)cc1)C(C(=O)NC(C)(C)C)c1cccnc1 (configuration not stated)	none
CCOc1ncccc1C(=O)N(CCC(C)C)c1c(N)n(Cc2ccccc2)c(=O)[nH]c1=O	TTR transcr act 17.4 | TTR inh HuH7 inactive | TTR up confirm inactive
C[C@H]1CCCN1c1ccc2c(c1)O[C@H]1CCN(C1)S2(=O)=O	none
Cc1ccc(CNC(=O)c2cccnc2)cc1	none
COC(=O)[C@H]1C[C@@]2(CC=C(C)C)c3ccccc3N(C(=O)OC(C)(C)C)[C@H]2N1C(=O)OC(C)(C)C	none
Cc1ccc(Cl)c(OCC(=O)Nc2ccccc2N2CCCCC2)c1	none
C[C@H](NC(=O)[C@H]1N2C(=O)c3ccccc3C2SC1(C)C)C(=O)N1CCC[C@H]1CO (some centres not stated)	none
CCN(CC)C(=O)O[C@H]1CC[C@@]23CCCN2C(=O)CCC[C@H]3C1	none
CCCc1nc2ccc(C(=O)OC)cn2c1Cc1cccc(F)c1	none
Cc1ccsc1CNC12CC3CC(CC(C3)C1)C2	TTR transcr act 9.7 | TTR inh HuH7 inactive | TTR up confirm inactive
C[C@@H]1CN([C@H](C)CO)C(=O)CCCn2cc(nn2)CO[C@H]1CN(C)S(=O)(=O)c1ccc(Oc2ccccc2)cc1	TTR transcr act 17.0 | TTR inh HuH7 inactive | TTR up confirm inactive
O=C(NCc1ccc(F)c(F)c1)C1CCC(=O)N(CCc2ccccc2)C1 (configuration not stated)	none
Cc1c(S(=O)(=O)c2ccccn2)c(N)n(Cc2cccc(Cl)c2)c1C	none
CC(=O)NCCc1ccc(C(=O)COC(=O)C2CCCCC2)cc1	none
O=C(NCCN1C(=O)S/C(=C\c2cccs2)C1=O)c1ccco1	none
Cc1ccc2nc(/C(C#N)=C\c3ccc(Oc4ccc([N+](=O)[O-])cn4)cc3)[nH]c2c1	none
CCN1C(=O)c2cccc3c(S(=O)(=O)N4CCC(C)CC4)ccc1c23	none
COc1ccc(S(=O)(=O)N2Cc3ccccc3CC2C(=O)Nc2ccc(O)cc2)cc1OC (configuration not stated)	none
CCOc1cc(C(=O)NC2CCCCCCC2)cc(OCC)c1OCC	none
C[C@H]1CN([C@@H](C)CO)C(=O)CCCn2cc(nn2)CO[C@@H]1CN(C)C(=O)Nc1ccccc1C(F)(F)F	none
NC(=O)c1nc(-c2ccccc2)c(-c2ccccc2)[nH]c1=O	none
COC(=O)[C@@H]1[C@H](O[Si](C)(C)C(C)(C)C)C2OC2C[C@H]1S(=O)(=O)c1ccccc1 (some centres not stated)	none
COc1ccc2[nH]c3c(c2c1)CCN[C@]31C(=O)Nc2ccccc21	none
